# Only a selection was taken, and the strongest signals are over-represented in it overall.
# Legend:
# Assay in all cases: glycan array binding signal (z-score within array); higher = stronger binding
# Conditions in all cases: glycan notation: IUPAC condensed, linker removed
# [1] = test system: Fuc(a1-2)Gal(b1-3)GlcNAc(b1-3)[Fuc(a1-3)[Gal(b1-4)]GlcNAc(b1-6)]Gal(b1-4)Glc
# Outline: (§1)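 Columns mapping to the same glycan were averaged after glycan names were converted to IUPAC-condensed notation. The data come from 3228 arrays in the Consortium for Functional Glycomics database, limited to those with an available protein sequence. Binding is reported as a within-array Z-score averaged across arrays of one protein sequence and across linkers.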
# [2] = test system: Fuc(a1-2)Gal(b1-3)GalNAc(b1-3)Gal
# Outline: as §1
# [3] = test system: Fuc(a1-2)Gal(b1-3)GlcNAc6S
# Outline: as §1
# [4] = test system: Fuc(a1-2)Gal(b1-3)GlcNAc(b1-3)GalNAc
# Outline: as §1
# [5] = test system: Fuc(a1-2)Gal(b1-3)GlcNAc(b1-3)[Fuc(a1-2)Gal(b1-3)GlcNAc(b1-6)]GalNAc
# Outline: as §1
# [6] = test system: Fuc(a1-2)Gal(b1-3)GalNAc
# Outline: as §1
# [7] = test system: Fuc(a1-2)Gal(b1-3)GlcNAc(b1-2)Man(a1-3)[Fuc(a1-2)Gal(b1-3)GlcNAc(b1-2)Man(a1-6)]Man(b1-4)GlcNAc(b1-4)[Fuc(a1-6)]GlcNAc
# Outline: as §1
# [8] = test system: Fuc(a1-2)Gal(b1-3)GlcNAc(b1-2)Man(a1-3)[Fuc(a1-2)Gal(b1-3)GlcNAc(b1-2)Man(a1-6)]Man(b1-4)GlcNAc(b1-4)GlcNAc
# Outline: as §1
# [9] = test system: Fuc(a1-2)Gal(b1-3)GlcNAc
# Outline: as §1
# [10] = test system: Fuc(a1-2)Gal(b1-3)GlcNAc(b1-3)[Gal(b1-4)GlcNAc(b1-6)]Gal(b1-4)Glc
# Outline: as §1
substance,measurement,setting,value
"SpGH101 (Streptococcus pneumoniae), Q8DR60",glycan array binding signal (z-score),[1],-0.216
LcI (Legionella pneumophila),glycan array binding signal (z-score),[2],4.24
same,glycan array binding signal (z-score),[3],1.6
"BambL (Burhholderia ambifaria), Q0B4G1",glycan array binding signal (z-score),[4],-0.211
Epa22,glycan array binding signal (z-score),[4],-0.565
same,glycan array binding signal (z-score),[5],-0.12
"SiiE (Salmonella typhimurium), A0A0H3NVH0",glycan array binding signal (z-score),[6],-1.18
same,glycan array binding signal (z-score),[7],2.35
AgI/IIC123-GFP (Streptococcus mutans),glycan array binding signal (z-score),[2],-0.278
same,glycan array binding signal (z-score),[8],-0.189
"Wza (Escherichia coli), P0A930",glycan array binding signal (z-score),[9],0.769
AgI/II Vhelical-GFP (Streptococcus mutans),glycan array binding signal (z-score),[4],-0.178
same,glycan array binding signal (z-score),[10],-0.296
